Screening results: PubChem BioAssay, National Center for Advancing Translational Sciences (NCATS)
SARS PLP yeast = SARS-CoV PLP inhibition in yeast; Potency, µM (titrated, usually from 32.9 µM), for inactives: at the highest dose activity, positive = growth rescue, usual class: activators; AID 485353; actives 0.19% (n = 330,000); S. cerevisiae expressing SARS-CoV PLpro, growth rescue; calls by dose curve; note: potency is the fitted concentration of half-maximal effect; 0% is about no effect; nearly all actives have a fitted effect of over 55% in size
HCMV inh = human cytomegalovirus inhibition | HFF cells, HCMV-luciferase reporter, 72 h; hits give low values | activity change, negative = inhibition, % at 57.5 µM | actives 4.5% (n = 410,000) | AID 1259415; in the data active = activity change below about -60%; inconclusive = no clear call, values can overlap the other calls; inactive = above about -39%; note: % is set by controls: 0 for no effect and ±100 for the full control effect
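Two compound doses tested in HFFs infected with HCMV-luciferase, MOI 1 PFU/cell, 72 h at 37C. Lysate luminescence read with OneGlo; data normalized against buffer-only and 10uM Salinomycin inhibitor controls.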
HCV inhibitor = inhibitors of hepatitis C virus infection; actives 3.4% (n = 340,000); AID 651820; Huh7.5.1 HCVcc-Cre infection, luciferase reporter, 44 h; Potency, µM (doses to about 41.8 µM), for the others: top-dose activity change, negative = inhibition, most hits filed as inhibitors; note: potency is the fitted concentration of half-maximal effect; % is set by controls: 0 for no effect and ±100 for the full control effect
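Reporter virus HCVcc-Cre (~0.5 moi) infects cells exposed to compound; seeding density 1,000 cells/well with 4 h settling beforehand. Luminescence, 15 sec read, taken 44 h post-infection following a 15 min RT substrate incubation.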
Sm TGR block = S. mansoni TGR enzyme inhibition; Potency, µM (top dose mostly 114 µM), without a hit: at the top dose activity change, negative = inhibition, hits mostly inhibitors; actives 3% (n = 360,000); purified TGR, DTNB reduction, TNB absorbance 405 nm; AID 485364; note: potency is the fitted concentration of half-maximal effect; % is set by controls: 0 for no effect and ±100 for the full control effect; nearly all actives have a fitted effect of over 60% in size
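Kinetic colorimetric format: TGR-catalysed, NADPH-driven DTNB reduction monitored via TNB absorbance. Enzyme dispensed at 20 nM; compound exposure 15 min at room temperature before reaction start.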
Pf growth 48h = inhibits P. falciparum growth in the first generation, 48 h | actives 5.9% (n = 310,000) | P. falciparum luciferase growth in erythrocytes, 48 h | Potency, µM (highest dose often 28.7 µM), for the others: at the highest dose activity change, negative = inhibition, actives largely listed as inhibitors | AID 504832; note: potency is the fitted concentration of half-maximal effect; % is set by controls: 0 for no effect and ±100 for the full control effect
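Luminescence readout; reporter = integrated firefly luciferase in P. falciparum. RBC culture at 2% hematocrit, 0.1% parasitemia final, 37 C/5% CO2; decreased signal taken as growth inhibition.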
Pf growth 96h = P. falciparum growth inhibition at 96 hour, primary screen for plastid delayed-death inhibitors; Potency, µM (series often up to 28.7 µM), for inactives: at the highest dose activity change, negative = inhibition, hits mostly inhibitors; P. falciparum luciferase reporter growth, 96 h; actives 6.9% (n = 320,000); AID 504834; note: potency is the fitted concentration of half-maximal effect; % is set by controls: 0 for no effect and ±100 for the full control effect
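Two parasite generations (96 h, 37 C, 5% CO2) of compound exposure in infected erythrocytes (0.05% parasitemia, 2% hematocrit). Luciferase-reporter P. falciparum; decreased luminescence indicates inhibited growth, aimed at apicoplast-acting delayed death.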
* = called active by the depositor; i = inactive; ? = inconclusive; . = no result given. The list is not random: actives were taken first. Their share in the collection is about 15%. Unless noted, calls come from the whole dose curve; as a rule, active = well fitted curve in the direction sought with a large enough effect; inconclusive = small, poorly fitted or top-dose-only effect, or another doubt; inactive = no such curve, though single readings can be large; an effect the other way counts as inactive or inconclusive.

SMILES | SARS PLP yeast | HCMV inh | HCV inhibitor | Sm TGR block | Pf growth 48h | Pf growth 96h
O=C(NCC[C@@H]1CC[C@@H](NS(=O)(=O)Cc2ccccc2)[C@@H](CO)O1)C1CC1 | . | -8 | . | . | . | .
Cc1cc(-c2cc(C(=O)NCc3ccccc3)on2)nc(NCC2CC2)n1 | 0% | 7 | ? | -12% | ? | 0%
COc1ccc2ncc(S(=O)(=O)c3ccccc3)c(N3CCC4(CC3)OCCO4)c2c1 | -59% | -35 | -13% | 0% | 8.3µM* | ?
COc1ccc2[nH]c3nc(SC(C)C)nnc3c2c1 | 2% | -21 | -19% | 4% | 405% | 5.2µM*
COc1ccc(-n2c(SCC(=O)Nc3ccccc3)nnc2-c2ccc(NS(=O)(=O)c3ccc(C)cc3)cc2)cc1 | 4% | -36 | ? | 0% | . | 3.3µM*
O=C(COC(=O)Cc1n[nH]c(=O)c2ccccc12)Nc1ccc(Cl)cc1F | 0% | 3 | 3% | 0% | -2% | 16%
NS(=O)(=O)c1ccc(CCNC(=S)Nc2ccccc2)cc1 | ? | -7 | ? | ? | ? | ?
Cc1ccc2c(c1)C1CN(C)CCC1N2S(=O)(=O)c1ccc(C(C)C)cc1 (stereo unspecified) | -4% | -7 | ? | -8% | 4.7µM* | 7.4µM*
C=C(C)Cn1c2ccc(NC(=O)NCc3ccc(F)cc3)cc2c(=O)n1C | . | -2 | . | . | . | .
Cc1nn(Cc2ccccc2)c2c1C(c1cccnc1)C(C#N)=C(N)O2 (stereo unspecified) | 7% | -25 | 15% | -1% | . | 25%
CN(Cc1ccccc1)C(=O)CSc1nnc(-c2ccco2)n1-c1ccccc1 | 4% | 9 | -2% | 32µM* | ? | 108%
S=C(NCC1CCCO1)NC1CCCCC1 (stereo unspecified) | 0% | -1 | 16% | 12% | 19% | 2%
CCOc1ccccc1OCCCn1c(-c2ccc(Cl)cc2)nc2ccccc2c1=O | . | -3 | . | -3% | . | .
C#CCN(C)CC/C=C1\c2ccccc2CSc2ccccc21 | -14% | -29 | ? | 3% | 13µM* | ?
COc1ccc(C(C)=O)cc1CSc1nnc(Nc2ccccc2)s1 | 7% | -70* | ? | -23% | ? | 6.6µM*
CCCn1c(-c2cccc([N+](=O)[O-])c2)nc2c1c(=O)[nH]c(=O)n2Cc1ccccc1 | -16% | -5 | ? | -5% | ? | 5.2µM*
CC(NC(=O)Nc1ccc(Cl)cc1)c1ccccc1 (stereo unspecified) | -3% | -24 | -11% | -22% | 24% | 10µM*
O=C(c1ccoc1)N1CCN(c2cc(-c3cccnc3)nc3cc(-c4cccc(Cl)c4)nn23)CC1 | . | -23 | . | . | . | .
COc1ccc(N(CC(=O)N/N=C(\C)CCc2ccccc2)S(=O)(=O)c2ccc(C)cc2)cc1 | 0% | -2 | 10% | 8% | -18% | -12%
Cc1cccc2c1-c1sc(C(=O)NCCCN3CCN(c4ccccc4F)CC3)cc1CO2 | . | -108* | . | 0% | . | .
Cc1cccc(C(=O)N[C@H](C(=O)Nc2nnc(C3CC3)s2)C(C)C)c1 | -2% | -19 | 2% | 1% | -16% | -18%
O=C(C1=C[C@H](c2ccccc2)C[C@H](OCc2ccc(CO)cc2)O1)N1CCN(Cc2ccc3c(c2)OCO3)CC1 | -1% | 6 | ? | -16% | ? | 13µM*
O=C1C(=Cc2ccccn2)CCc2ccccc21 | . | -13 | . | . | . | .
COC(=O)c1ccc(C2Nc3ccc(/C(C)=N/NC(=O)C(OC)c4ccccc4)cc3C3C=CCC32)cc1 (stereo unspecified) | 2% | 10 | -21% | 7.9µM* | ? | 4.1µM*
O=C1NC(c2ccccc2)=C(c2ccc3ccccc3n2)C(c2ccccc2)N1 (stereo unspecified) | -23% | 2 | ? | 4% | 12µM* | 5.2µM*
C=C(C)c1cccc(C(C)(C)NC(=O)NC(c2ccccc2)c2ccc(OC)cc2)c1 (stereo unspecified) | 8% | 23 | -4% | 2% | ? | 12µM*
